Assay outcomes: PubChem, Center for Chemical Genomics, University of Michigan
The full list was thinned out, with hits kept by preference.
Dicer inh: human Dicer pre-microRNA cleavage inhibition; AID 1347074; cat-ELCCA pre-miR-21 Dicer processing, chemiluminescence; hits give high values; 6% of 47,000 active; z-score at 25 µM; in the data active = z-score above about 3, passing the limit was not always enough;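 also: higher signal means more uncleaved substrate so more Dicer inhibition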
Hits are given with their value.

O=C(O)CCCC(=O)N1CCc2c([nH]c3ccccc23)C1C(F)(F)F (stereo unspecified) was read as Dicer inh inactive.
Cc1ccc2cccc(OS(=O)(=O)c3ccc(F)cc3F)c2n1 was read as Dicer inh inactive.
For O=S(=O)(Nc1nc(-c2ccc(F)c(F)c2)cs1)c1cccs1 the results were Dicer inh inactive.
`O=C(NCc1ccco1)c1cc2n(n1)C(C(F)(F)F)CC(c1ccc(Br)cc1)N2` (stereo unspecified) gave Dicer inh 3.5.
For Fc1ccc(CN2CCCN(Cc3ccc(F)cc3)C2c2ccc3c(c2)CCO3)cc1 the results were Dicer inh inactive.
COc1cc(C2C(C(=O)c3cc4ccccc4o3)=C(O)C(=O)N2CCN(C)C)ccc1O (stereo unspecified) was read as Dicer inh inactive.
For COC(=O)c1c(C)oc2cc(Br)c(OC(C)C(=O)OC)cc12 (stereo unspecified) the results were Dicer inh inactive.
For C=CCN1C(=O)C2(/C(=C(/O)c3ccc(C)c(F)c3)C(=O)C(=O)N2CCCN(C)C)c2ccccc21 (stereo unspecified) the results were Dicer inh inactive.
`COc1cccc(C2C3=C(CC(c4ccccc4)CC3=O)Nc3ccccc3N2C(=O)C2CC2)c1` (stereo unspecified) gave Dicer inh 3.7.
For O=C(NCCSCc1ccc(Cl)cc1)C(Cl)Cl the results were Dicer inh inactive.
CCCCOc1c(Nc2cccc(OC)c2)c(=O)c1=O was read as Dicer inh inactive.
Screening CCN(C(=S)Nc1cccc(C(F)(F)F)c1)c1ccccc1 returned Dicer inh inactive.
For COc1ccc(CCNC(=S)NCCc2ccccc2)cc1OC the results were Dicer inh inactive.
For O=C(c1ccc(Br)cc1)C(C(=O)N1CCN(c2ccccc2)CC1)n1ccccc1=O (stereo unspecified) the results were Dicer inh inactive.
`COc1ccc(C2CC(c3ccc(Cl)cc3)Nc3nc(N)nn32)cc1OC` (stereo unspecified) gave Dicer inh inactive.
Screening COc1cccc(N2CCc3c(C)nc4ccc(Cl)cc4c32)c1 returned Dicer inh inactive.
`CCOC(=O)C1=C(C)Nc2ncnn2C1c1ccncc1` (stereo unspecified) gave Dicer inh inactive.
For c1ccc(Cc2nc3c4c5c(sc4ncn3n2)CCCCC5)cc1 the results were Dicer inh inactive.
Clc1ccc(-c2nn3c(-c4ccccc4)nnc3s2)cc1 was read as Dicer inh 3.1.
Screening C=CC[n+]1sc2ccc(Cl)cc2c1C returned Dicer inh inactive.
For Cc1ccccc1-c1nc(NC(=O)CSc2nnc3ccccn23)ns1 the results were Dicer inh 3.5.
`O=C(Nc1cccnc1)c1cc2nc(-c3ccc(Cl)cc3)cc(C(F)(F)F)n2n1` gave Dicer inh inactive.
Screening O=C(c1ccc(Cl)c(Cl)c1)c1cc2cc(Cl)ccc2o1 returned Dicer inh inactive.
`CCOC(=O)/C(C#N)=C/c1cn(-c2ccccc2)nc1-c1ccccc1` gave Dicer inh inactive.
Screening COc1ccc(/C(O)=C2/C(=O)C(=O)N(CCN(C)C)C23C(=O)N(C)c2ccccc23)cc1 (stereo unspecified) returned Dicer inh inactive.
`Nc1ccccc1NC(=S)Nc1ccccc1C(F)(F)F` gave Dicer inh inactive.
`Cc1ccc(C2CC(=O)C3=C(C2)Nc2ccccc2NC3c2ccncc2)cc1` (stereo unspecified) gave Dicer inh inactive.
Screening NC(=S)CS(=O)(=O)Cc1ccco1 returned Dicer inh inactive.
Cc1c(CCN2CCOCC2)c(N2CCOCC2)n2c(nc3ccccc32)c1C#N was read as Dicer inh inactive.
Screening CCOC(=O)c1c(C)oc(=O)c(Br)c1C returned Dicer inh inactive.
`O=C(NNC(=O)C(Cl)Cl)c1sccc1-n1cccc1` gave Dicer inh inactive.
COc1ccc(C2SCCN2S(=O)(=O)c2cccc(C)c2)cc1 (stereo unspecified) was read as Dicer inh 6.16.
CSc1nc2ccccc2n2cccc12 was read as Dicer inh inactive.
`NC1=NC(c2ccccc2)N2C(=N1)Sc1ccccc12` (stereo unspecified) gave Dicer inh inactive.
COc1cc(NC(=O)C2CC(=O)N=C(N)S2)cc(OC)c1 (stereo unspecified) was read as Dicer inh inactive.
`Cc1[nH]c2c(C)cccc2c(=O)c1CN(C)Cc1ccccc1` gave Dicer inh inactive.
`C=CCN1C(=O)C(O)(CC(=O)c2ccc3c(c2)OCO3)c2ccccc21` (stereo unspecified) gave Dicer inh 4.3.
`CCOC(=O)C(CC)Oc1ccc2c(=O)c(-c3ccc(Cl)cc3)coc2c1` (stereo unspecified) gave Dicer inh inactive.
COc1ccc(C2CC(=O)C3=C(C2)Nc2ccccc2NC3c2ccc(SC)cc2)cc1OC (stereo unspecified) was read as Dicer inh 5.2.
For CCOC(=O)c1cn(Cc2ccccc2)c2cc(C)nn2c1=O the results were Dicer inh inactive.
CN1CN=C(SCc2cccc(C#N)c2)NC1 was read as Dicer inh inactive.
For CCOC(=O)C(C#N)Cc1c(C)c(C)c(C)c(C)c1C (stereo unspecified) the results were Dicer inh inactive.
Screening Cc1noc(-c2ccc(Cl)cc2)c1C(=O)NN returned Dicer inh inactive.
For N#Cc1c(NC(=O)C(=O)c2c[nH]c3ccccc23)sc2c1CCCC2 the results were Dicer inh 4.6.
Screening CCOc1ccc(C2c3c(oc4ccc(C)cc4c3=O)C(=O)N2c2nc(C)c(C(=O)OC)s2)cc1 (stereo unspecified) returned Dicer inh inactive.
Screening c1ccc2[nH]c(CCCc3nc4ccccc4[nH]3)nc2c1 returned Dicer inh inactive.
Screening CC(=O)OCC12COC(c3ccccc3OC(C)=O)C(C(C)=CC1C)C2C (stereo unspecified) returned Dicer inh inactive.
Screening Cc1nc(N=CNO)ccc1Br returned Dicer inh inactive.
For COC(=O)c1ccc(N2C(=O)C3C4C=CC(CC4)C3C2=O)cc1 (stereo unspecified) the results were Dicer inh inactive.
Screening COC(=O)C1=C(N)n2c(s/c(=C\c3ccc(Cl)cc3)c2=O)=C(C#N)C1c1ccc(Cl)cc1 (stereo unspecified) returned Dicer inh inactive.
`Cc1[nH]c2c(C)cccc2c(=O)c1CN1CCCCC1C` (stereo unspecified) gave Dicer inh inactive.
`CCN(CC)CC#CC(O)(c1ccccc1)c1cccc(F)c1` (stereo unspecified) gave Dicer inh inactive.
For O=c1[nH]c2ccc(Nc3nc4ccccc4nc3NS(=O)(=O)c3ccc(Cl)cc3)cc2[nH]1 the results were Dicer inh inactive.
Screening Cc1occc1-c1nnc(SCC(=O)c2ccc(Br)cc2)o1 returned Dicer inh inactive.
Screening COc1ccc(C2CC(C(F)(F)F)n3nc(C(=O)NC4CCCCC4)c(Cl)c3N2)cc1OC (stereo unspecified) returned Dicer inh inactive.
CCOC(=O)c1ccc2nc(C(F)(F)F)nc(N3CC(C)CC(C)C3)c2c1 (stereo unspecified) was read as Dicer inh inactive.
Screening Cc1onc(-c2ccccc2)c1C(=O)Nc1sc2c(c1C#N)CCC(C)C2 (stereo unspecified) returned Dicer inh 4.7.
For Fc1ccccc1Cc1cn2cc(-c3ccc(Br)cc3)nc2s1 the results were Dicer inh inactive.
For COC(=O)CCCN1C(=O)c2cccc3cccc(c23)C1=O the results were Dicer inh 3.6.
`CC1CCc2c(sc(NC(=O)c3ccco3)c2C(=O)O)C1` (stereo unspecified) gave Dicer inh inactive.
Screening CC(C)CSc1nc2ccccc2n1CC(=O)O returned Dicer inh 3.2.
